Active and inactive are the calls of the source. Rule for the calls: active = hit-call score of the fitted dose curve at least 0.9, where 1 is the maximum; inactive = score below 0.9.
Read-out: Caspase-3 (Homo sapiens) (UniProt P42574)
Experiment: LTEA_HepaRG_CASP3: Life Technologies and Expression Analysis (LTEA) Assay for cysteine-aspartic acid protease (CASP3) using HepaRG (AID 2283477)
Conditions: mRNA level, 48 h; actives raise or lower the signal
Method: LTEA_HepaRG is a cell based, multiplexed-readout assay that uses HepaRG, a human liver cell line, with measurements taken at 48 hours after chemical dosing on a 96-well plate.LTEA_HepaRG_CASP3 is one of 102 assay component(s) measured in the LTEA HepaRG cell culture assay. It is a marker of Cell proliferation, survival, death.Data from the assay component LTEA_HepaRG_CASP3 was analyzed into 1 endpoint. This assay endpoint, LTEA_HepaRG_CASP3, was analyzed with bidirectional fitting relative to DMSO as the negative control and baseline of activity. Using a type of inducible reporter, measures of mRNA induction for gain or loss-of-signal activity can be used to understand regulation of transcription factor activity. To generalize the intended target to other relatable targets, this assay endpoint is annotated to the protease intended target family, where the subfamily is cysteine protease.
A total of 1060 chemcials from the ToxCast library were tested in eight-point concentration-response experiments. Cell culture and cytotoxicity assays were conducted at Thermo Fisher Scientific's Custom Services facility (Madison, WI). A single lot of human HepaRG cells (Thermo Fisher Scientific, Frederick, MD) was used for the cell culture experiments. 96-well format collagen type I coated plates of human HepaRG cells were prepared using established methods. Briefly, cryopreserved HepaRG cells were thawed, plated at a density of approximately 100,000 cells/well in HepaRG Thaw, Plate, and General Purpose media (HPRG770, Thermo Fisher Scientific), and incubated for 48 hours. 0.5% DMSO was selected as vehicle control to balance the requisite need of DMSO in HepaRG cultures to maintain differentiation (for example, baseline metabolism, proportions of hepatocytes vs. cholangiocytes), while enabling further hepatic receptor pathway activation (for example, PXR and CAR) in response to chemical exposure. 48 hours after plating, the culture medium was replaced with HepaRG Serum-Free Incudtion Media. Cells were exposed to each test chemical in duplicate and maintained in CO2 incubators for another 48 hours. Chemical plates were thawed to room temperature and 200x concentrations of treatment groups were prepared. 8-point conentration-reponse curves were made with the highest exposure at 100 uM, followed by half-log dilutions, all in 0.5% DMSO. Each test plate contained variouse controls, induction positive controls (1mM phenobarbital), cytotoxicity positive controls ([…] aflatoxin B1), vehicle controls (0.5% DMSO), and total lysis controls (0.5% DMSO). Cell morphology images were taken using an Essen IncuCyte FLR automated microscope, with six 96-well plates imaged in about 24 minutes. Images were captured and exported and JPEG files. Spent culture media was transfered to black-well plates for the LDH assay, and remaining media was sorted at -80 C for later use. Cells were treated with RLT buffer and frozen until shipped for gene expression analysis. Total RNA was isolated from the cell suspension in 75 uL of Buffer RLT (Qiagen, Germantown, MD 20874) by Quintiles/Expression Analysis (Durham, NC) using a custom isolation procedure. Total RNA from each plate well was transferred to a preamplification plate. Fluidigm's 96.96 Dynamic ArrayTM (Fluidigm, Amsterdam, the Netherlands) technology was used for gene expression analyses by quantitative reverse transcription polymerase chain reaction (qRT-PCR, performed by Quintiles/Expression Analysis, Durham, NC)89. Standard TaqManTM Assays (Applied Biosystems/ThermoFisher Scientific, Foster City, CA) were used to assess the expression of 93 genes selected based on their selectivity and sensitivity to important hepatic receptors known to be modulated by environmental chemicals; importance in human hepatocyte functionality; and hepatotoxicity. […]

Chain of Caspase-3 (Homo sapiens) (P42574 whole entry, looked up): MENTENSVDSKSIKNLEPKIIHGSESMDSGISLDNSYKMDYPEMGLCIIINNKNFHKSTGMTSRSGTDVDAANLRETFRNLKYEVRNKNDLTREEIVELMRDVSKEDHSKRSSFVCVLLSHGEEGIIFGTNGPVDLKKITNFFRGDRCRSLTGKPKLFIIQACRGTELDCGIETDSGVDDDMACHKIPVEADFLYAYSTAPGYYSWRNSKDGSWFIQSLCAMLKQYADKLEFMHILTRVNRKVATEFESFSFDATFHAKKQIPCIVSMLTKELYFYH

Row | Compound | outcome | AC50
1 | CN(C)C(=S)S | inactive | –
2 | COc1ccccc1N | inactive | –
3 | CC(C)(C)c1ccccc1O | inactive | –
4 | Clc1cccc(Cl)c1Cl | inactive | –
5 | N#Cc1cccnc1 | inactive | –
6 | O=C(N[C@H]1CN2CCC1CC2)c1ccc2c(c1)OCCO2 | inactive | –
7 | Cc1cc(C)cc(C)c1 | inactive | –
8 | Oc1cc(Cl)c(Cl)cc1Cl | inactive | –
9 | OCCN(CCO)CCO | inactive | –
10 | O=C(O)C1(c2ccc3c(c2)OC[C@H](Cc2ccc(-c4ccccc4)cc2)[C@H]3O)CCCC1 | – | 79 µM (active)
11 | CC(C)O.CC(C)O.OCCN(CCO)CCO.OCCN(CCO)CCO.[Ti] | inactive | –
12 | Clc1cccc(Cl)c1 | inactive | –
13 | Oc1c(Cl)cc(Cl)cc1Cl | inactive | –
14 | CCCCCCCCCCCCc1cccc(S(=O)(=O)O)c1 | inactive | –
